# According to ChEMBL document CHEMBL1201862, “PubChem BioAssay data set” (2004):
# The campaign covered roughly 400,000 compounds. About 2,100 (0.53%) were called active. Roughly 14% stayed inconclusive and do not appear here. This is one part of a sample in which actives are shown more often than they occur. The rule behind the calls is not given here.
# Target: Ataxin-2 (Homo sapiens) (UniProt Q99700)
# Test: qHTS for Inhibitors of ATXN expression.
# Format: functional
# Chain of Ataxin-2 (Homo sapiens) (Q99700 whole entry): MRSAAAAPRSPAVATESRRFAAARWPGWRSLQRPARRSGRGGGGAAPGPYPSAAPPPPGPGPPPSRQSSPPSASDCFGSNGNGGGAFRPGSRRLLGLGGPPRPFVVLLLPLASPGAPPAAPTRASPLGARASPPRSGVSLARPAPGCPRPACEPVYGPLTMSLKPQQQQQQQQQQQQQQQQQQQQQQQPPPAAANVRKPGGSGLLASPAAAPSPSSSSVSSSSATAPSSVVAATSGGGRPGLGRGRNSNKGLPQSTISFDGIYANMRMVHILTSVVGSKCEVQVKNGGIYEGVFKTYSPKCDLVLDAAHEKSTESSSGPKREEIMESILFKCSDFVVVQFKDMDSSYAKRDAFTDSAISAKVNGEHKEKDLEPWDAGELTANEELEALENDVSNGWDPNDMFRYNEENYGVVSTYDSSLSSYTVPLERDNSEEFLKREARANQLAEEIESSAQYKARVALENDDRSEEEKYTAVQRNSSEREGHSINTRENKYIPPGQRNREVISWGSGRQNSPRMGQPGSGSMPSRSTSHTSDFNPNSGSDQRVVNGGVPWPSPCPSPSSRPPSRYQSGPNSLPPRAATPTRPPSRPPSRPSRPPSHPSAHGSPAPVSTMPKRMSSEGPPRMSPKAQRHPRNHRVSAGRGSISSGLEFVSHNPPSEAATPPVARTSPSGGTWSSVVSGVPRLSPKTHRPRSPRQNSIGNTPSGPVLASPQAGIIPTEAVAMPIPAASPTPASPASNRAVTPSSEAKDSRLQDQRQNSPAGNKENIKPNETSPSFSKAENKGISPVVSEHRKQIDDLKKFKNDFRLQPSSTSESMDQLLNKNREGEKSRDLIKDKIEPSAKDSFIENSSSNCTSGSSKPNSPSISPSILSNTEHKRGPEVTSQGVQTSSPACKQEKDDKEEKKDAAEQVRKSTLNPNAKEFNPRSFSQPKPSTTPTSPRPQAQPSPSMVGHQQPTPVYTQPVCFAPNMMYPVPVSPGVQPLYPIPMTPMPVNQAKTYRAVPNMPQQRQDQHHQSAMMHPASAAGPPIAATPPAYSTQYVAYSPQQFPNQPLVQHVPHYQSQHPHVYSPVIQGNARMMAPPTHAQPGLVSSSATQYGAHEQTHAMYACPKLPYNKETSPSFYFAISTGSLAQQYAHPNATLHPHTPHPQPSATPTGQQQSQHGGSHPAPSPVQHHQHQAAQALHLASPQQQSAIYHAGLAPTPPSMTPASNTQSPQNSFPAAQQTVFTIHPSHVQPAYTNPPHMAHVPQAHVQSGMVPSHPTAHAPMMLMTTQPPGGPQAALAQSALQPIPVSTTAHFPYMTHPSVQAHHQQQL
row,Structure (SMILES),Potency
1,O=c1nc2c(O)cccn2c2c1c(O)nc1ccccc12,inactive
2,O=C(O)/C(=C\c1ccco1)NC(=O)c1ccco1,inactive
3,CCN1C/C(=C\c2cc(OC)c(OC)c(OC)c2)C2=NN(c3ccccc3)C(c3cc(OC)c(OC)c(OC)c3)C2C1 (stereo unspecified),inactive
4,COc1ccc2nc(C)cc(N/N=C/c3cccc(OC)c3O)c2c1,35.5 µM (active)
5,COc1ccc(C(C)NCCC(c2ccc(OC(C)C)cc2)c2ccccc2OC)cc1 (stereo unspecified),39.8 µM (active)
6,CCN1C/C(=C/c2ccc(N3CCOCC3)cc2)C(=O)/C(=C/c2ccc(N3CCOCC3)cc2)C1,25.1 µM (active)
7,CC[n+]1c(/C=C2\SC(c3ccccc3C)=CN2C)sc2ccccc21,inactive
8,C=CCCCCCCCCC(=O)NNC1CC(=O)N(c2ccccc2)C1=O (stereo unspecified),inactive
9,CCN1CCCC(OC(=O)c2cc(-c3ccc(C)cc3)nc3ccccc23)C1 (stereo unspecified),inactive
10,CCN(Cc1ccc(NC(C)=O)cc1)CC1CCCN(CCc2cccc(F)c2)C1 (stereo unspecified),inactive
11,CCOC(=O)c1cc2c(=O)n3ccccc3nc2n(CC2CCCO2)/c1=N/C(=O)/C=C/c1ccccc1 (stereo unspecified),inactive
12,O=C(Oc1ccc2c(-c3ccccc3)cc(=O)oc2c1)c1cccs1,inactive
13,CCCCCCc1cc2cc(-c3nnc(-c4cc(OC)c(OC)c(OC)c4)o3)c(=O)oc2cc1O,inactive
14,COc1ccc(Cl)cc1NC(=O)CCS(=O)(=O)c1cccc2nonc12,inactive
15,Cc1cc(-c2nnc3n2N=C(c2ccccc2)CS3)[nH]n1,inactive
16,Oc1nncc2c3ccccc3n(Cc3cccc(Cl)c3)c12,inactive
17,C/C(=N\Nc1nc(C)c(C)s1)c1ccc([N+](=O)[O-])cc1,37.7 µM (active)
18,CCCN(CCC)CCCN=C(S)Nc1ccc2nc3n(c(=O)c2c1)CCCCC3,inactive
19,COC(=O)N/N=C/c1cccc(OC(=O)c2ccc3c(c2)OCO3)c1,inactive
20,CN(C(=O)COC(=O)c1cccnc1O)C1CCCCC1,inactive
21,O=C(COc1ccc(Br)cc1)NCCN1CCCC1,inactive

row,Structure (SMILES),Potency
1,Nc1c(C(=O)NCc2ccc(Cl)cc2)sc2nc3c(c(C(F)(F)F)c12)CCC3,inactive
2,CCCCNC(=O)COC(=O)c1c2c(nc3ccccc13)/C(=C/c1cccs1)CC2,inactive
3,CCCCOCCCNC(=O)C[C@@H]1C[C@@]2(C(=O)OC)CCCCC=C2N(Cc2ccc(Cl)cc2Cl)C1=O,39.8 µM (active)
4,CC(=O)c1ccccc1NC(=O)COC(=O)c1cc[n+]([O-])cc1,inactive
5,CC1(C(=O)Nc2cccc3cccnc23)CCN1Cc1ccc(-c2ccccc2)o1 (stereo unspecified),6.31 µM (active)
6,Cc1ccc2sc(N(CCCN(C)C)C(=O)c3ccc(Br)s3)nc2c1C,35.5 µM (active)
7,O=C(O)C(c1ccccc1)N1C(=O)/C(=C\c2ccc(O)c(O)c2)SC1=S (stereo unspecified),39.8 µM (active)
8,Cc1cs/c(=N\c2cccnc2)n1Cc1ccco1,inactive
9,COc1ccc(/C=C(\C#N)c2nc3cc(C)ccc3[nH]2)cc1Oc1ccc(C(F)(F)F)cc1[N+](=O)[O-],44.7 µM (active)
10,Cc1cccc(NC(=O)c2ccc(N(Cc3ccccc3)S(C)(=O)=O)cc2)c1,25.1 µM (active)
11,CC(C)c1ccc(/C=C(/C#N)c2nnc(NC(=O)c3ccccc3)s2)cc1,inactive
12,O=C(Nc1cccc(-c2nc3ncccc3o2)c1)c1sc2ccccc2c1Cl,17.8 µM (active)
13,Cn1nc(C(=O)OCC(=O)Nc2ccccc2OC(F)F)c2ccccc2c1=O,inactive
14,Cc1cc(N2CCN(C(=O)Oc3ccc([N+](=O)[O-])cc3)CC2)c2ccccc2n1,35.5 µM (active)
15,C[C@@H]1CN([C@H](C)CO)C(=O)Cc2cc(NS(=O)(=O)c3ccc(Cl)cc3)ccc2O[C@H]1CN(C)Cc1ccc(C(F)(F)F)cc1,25.1 µM (active)
16,Cc1cccc(NC(=O)c2nc(S(=O)(=O)Cc3ccccc3)ncc2Cl)c1,35.5 µM (active)
17,Cc1ccc2nc(Cl)nc(-c3ccccc3)c2c1,inactive
18,CCN(CC)CCOC(=O)c1ccc(NC(=O)CCCN2C(=O)/C(=C\c3cccs3)SC2=S)cc1,31.6 µM (active)
19,COc1ccc(OC(F)(F)F)cc1CC1(C)C(=O)Nc2ccc(-c3ccsc3)cc21 (stereo unspecified),39.8 µM (active)
20,CCOC(=O)C1=C(COC(=O)COc2cccc(C)c2C)NC(=O)NC1C (stereo unspecified),inactive
21,O=C(NN=C1CCCC1)c1[nH]c2ccc(Cl)cc2c1-c1ccccc1,inactive

row,Structure (SMILES),Potency
1,Cc1ccc(Nc2nc(-c3ccccc3)cs2)nc1,inactive
2,Cc1cc(/C=C(\C#N)C(=O)NC2CCCCCC2)c(C)n1C,inactive
3,Nc1c(C(=O)N2CCCC2)sc2nc3c(cc12)CCCCCC3,inactive
4,CC(C)CC(NS(=O)(=O)OCC(Cl)(Cl)Cl)c1ccccc1 (stereo unspecified),35.5 µM (active)
5,Cc1ccc(CSc2nc3ccccc3c(=O)n2C)cc1,inactive
6,CN1CCN(c2ccc(NC(=O)c3ccc(-c4ccc(Cl)cc4)o3)cc2)CC1,25.1 µM (active)
7,NC(Cc1ccc(F)cc1)c1csc(Nc2ccc(C(F)(F)F)cn2)n1 (stereo unspecified),35.5 µM (active)
8,CC1Cc2ccccc2N1C(=O)COC(=O)c1ccc(N(C)C)cc1 (stereo unspecified),inactive
9,COC(=O)C1CCN(C(=O)c2cc3c(=O)n4cccc(C)c4nc3n2Cc2ccccc2)CC1,inactive
10,COCCn1c(-c2cccs2)nc2nc3ccccc3nc21,inactive
11,COc1ccc(C(C(=O)NC2CCCC2)N(C(=O)c2ccco2)c2cc3c(cc2C(C)=O)OCO3)cc1 (stereo unspecified),inactive
12,CC(C)Nc1nc(NCCOc2ccccc2Cl)c2sccc2n1,22.4 µM (active)
13,CC(=O)Oc1ccc2c(c1)Oc1cc(OC(C)=O)ccc1C21OC(=O)c2ccccc21,inactive
14,Cc1ccc(CNC(=O)CS(=O)(=O)Cc2nc(-c3ccccc3F)oc2C)cc1,inactive
15,COc1ccc(CCC(=O)OCC(=O)Nc2ccc(OC)c(OC)c2)cc1OC,inactive
16,Cc1csc(SCC(=O)Nc2ccccc2[N+](=O)[O-])n1,inactive
17,Nc1nnnn1/N=C/c1cc(Cl)cc(Cl)c1O,inactive
18,CCOc1ccc(Nc2oc(/C=C/c3cccc(OC)c3)nc2C#N)cc1,inactive
19,COC(=O)c1ccc(CSc2cc(C)c3ccccc3n2)o1,inactive
